# According to PubChem BioAssay (EPA / NIEHS):
# Records with an inconclusive call do not appear. Activity calls are given as the source filed them. Rule for the calls, unless noted: active = hit-call score of the fitted dose curve at least 0.9, where 1 is the maximum; inactive = score below 0.9.
# What was measured:
# [1] = CCTE_Padilla_ZF_Score.Tail: CCTE's 144 Hour Post-fertilization zebrafish Assay Score for Tail Malformation, Padilla Lab (AID 2284414)
# Outline: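 Wild-type zebrafish embryos, one per well in 200 uL 10% Hanks', dosed at 6-8 hpf, sealed, and kept at 26 C on a 14:10 h light cycle. Chemical was rinsed out at 5 dpf. Blinded brightfield scoring of tail defects followed at 6 dpf.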
# [2] = CCTE_Padilla_ZF_Score.Blood_pooling: CCTE's 144 Hour Post-fertilization zebrafish Assay Score for Blood Pooling, Padilla Lab (AID 2284415)
# Outline: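 Wild-type outbred zebrafish embryos, one per well in 10% Hanks', exposed from 6–8 hpf in sealed plates at 26C on 14:10 h light:dark, rinsed at 5 dpf. Blinded stereomicroscope scoring of blood pooling at 6 dpf; gain-of-signal versus DMSO.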
# TTR (gene 7276) = assay: CCTE_GLTED_hTTR_0.125uM: CCTE's human Transthyretin (hTTR) Inhibition Assay, with 0.125uM TTR, Great Lakes Toxicology and Ecology Division (GLTED) Lab (AID 2284431);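 note: hits lower the fluorescence signal relative to DMSO baseline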
# Outline: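 Probe-displacement format: chemicals competing for the T4 site release ANSA from 0.125uM TTR during a 2 h incubation, measured by fluorescence at 380 excitation and 475 emission.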
# [3] = system: SRY-box transcription factor 17 (SOX17) Protein Expression, Deisenroth Lab, SOX17 (gene 64321); assay: CCTE_Deisenroth_DEVTOX-GLR_Endo_SOX17: CCTE's DevTox GLR-Endo Assay Evaluation of SRY-box transcription factor 17 (SOX17) Protein Expression, Deisenroth Lab (AID 2284413)
# Outline: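 Seed RUES2-GLR cells 24 h; start endoderm differentiation; dose at 0 and 24 h (1 nM - 200 uM, 10 points); fix at 48 h, stain nuclei, image 5 fields/well; compute SOX17+/total cells vs 0.2% DMSO.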
# [4] = system: Brachyury (BRA) Protein Expression, TBXT (gene 6862); assay: CCTE_Deisenroth_DEVTOX-GLR_Endo_BRA: CCTE's DevTox GLR-Endo Assay Evaluation of Brachyury (BRA) Protein Expression, Deisenroth Lab (AID 2284417)
# Outline: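 Endpoint is the fraction of BRA reporter-positive cells over total nuclei, corrected by subtracting the 0.2% DMSO value. Chemicals (1 nM - 200 uM, 10 points) were dosed twice during 48 h differentiation of RUES2-GLR cells, read by imaging.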
# [5] = CCTE_Deisenroth_DEVTOX-GLR_Endo_CellCount: Viability Assessment in CCTE's DevTox GLR-Endo Assay, Deisenroth Lab (AID 2284420)
# Protocol: CCTE_Deisenroth_DEVTOX-GLR_Endo assay is a cell-based, multiplex-readout assay that uses RUES2-GLR, a human pluripotent cell line, with measurements taken at 48 hours after chemical dosing in a 384-well microplateCCTE_Deisenroth_DEVTOX-GLR_Endo_CellCount is 1 of 4 assay components calculated from the CCTE_Deisenroth_DEVTOX-GLR_Endo assay and it measures cell count. Using fluorescent nuclear staining, loss-of-signal activity can be used to understand changes in cell viability with fluorescent microscopy. It is designed to make measurements of nuclei counts as a surrogate for cell number, as detected with optical fluorescence microscopy by Perkin Elmer Harmony nuclei detection algorithm. To generalize the intended target to other relatable targets, this assay component is annotated to the cell cycle intended target family, where the subfamily is cytotoxicity.Data from the assay component CCTE_Deisenroth_DEVTOX-GLR_Endo_CellCount was analyzed as 1 assay endpoint. The endpoint the percent change in cell count relative to the 0.2% DMSO control in the CCTE_Deisenroth_DEVTOX-GLR_Endo assay. Furthermore, this assay endpoint can be referred to as a primary readout, because this assay has produced multiple assay endpoints where this one serves as a measure of cytotoxicity.
# (§1) All assay protocols are aligned to the DevTox GLR-Endo assay workflow. Cells are seeded into 384-well microplates for 24 hours prior to initiating differentiation in defined media for a total duration of 48 hours. A total of two chemical exposures are administered in 24-hour intervals during the 48-hour differentiation period. At the assay termination point, cells are fixed and stained with a fluorescent dye demarcating the nucleus. High-content imaging is used to acquire brightfield and fluorescent channel images across 5 fields per well. Cell identification and mean biomarker fluorescence intensities are calculated with image analysis software to determine the total cell counts for viability assessment and the biomarker expression frequency for each lineage-dependent assay. A typical experimental design tests a 10-point concentration series (1 nM - 200 uM) for 28 compounds in single technical replicate. Assay plate controls include non-differentiated pluripotent cells (baseline control), lineage-specific differentiated cells (differentiation control), and DMSO solvent exposed differentiated cells (solvent control). Experiments typically comprise a minimum of four experimental replicates (n=4).
# [6] = system: SRY-box transcription factor 17 (SOX17) Protein Expression, Deisenroth Lab, SOX17 (gene 64321); assay: CCTE_Deisenroth_DEVTOX-GLR_Pluri_SOX17: CCTE's DevTox GLR-Pluri Assay Evaluation of SRY-box transcription factor 17 (SOX17) Protein Expression, Deisenroth Lab (AID 2284427; active = hit-call score of the fitted dose curve at least 0.9, where 1 is the maximum)
# Protocol: CCTE_Deisenroth_DEVTOX-GLR_Pluri assay is a cell-based, multiplex-readout assay that uses RUES2-GLR, a human pluripotent cell line, with measurements taken at 48 hours after chemical dosing in a 384-well microplateCCTE_Deisenroth_DEVTOX-GLR_Pluri_SOX17 is 1 of 4 assay components calculated from the CCTE_Deisenroth_DEVTOX-GLR_Pluri assay and it measures an the percentage of cells in an endoderm state. Using a type of inducible fluorescent protein reporter, gain-of-signal activity can be used to understand changes in gene expression with fluorescent microscopy. The percentage of SOX17+ cells are determined by calculating the number of SOX17+ cells divided by the cell count. To generalize the intended target to other relatable targets, this assay component is annotated to the transcription factor intended target family, where the subfamily is SRY-related HMG-box.Data from the assay component CCTE_Deisenroth_DEVTOX-GLR_Pluri_SOX17 was analyzed as 1 assay endpoint. The endpoint is the percent SOX17+ cell population minus the 0.2% DMSO control in the CCTE_Deisenroth_DEVTOX-GLR_Pluri assay. This assay endpoint can be referred to as a secondary readout since this assay has produced multiple assay endpoints where this one serves as a measure of endoderm differentiation.
# as §1
# [7] = system: SRY-box transcription factor 2 (SOX2) Protein Expression, Deisenroth Lab, SOX2 (gene 6657); assay: CCTE_Deisenroth_DEVTOX-GLR_Pluri_SOX2: CCTE's DevTox GLR-Pluri Assay Evaluation of SRY-box transcription factor 2 (SOX2) Protein Expression, Deisenroth Lab (AID 2284428)
# Outline: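 SOX2 expression frequency is scored in a human pluripotent reporter line, RUES2-GLR, exposed to chemicals twice over 48 h. Imaging-based SOX2+ cell percentage is normalized as change versus 0.2% DMSO.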
# [8] = system: Brachyury (BRA) Protein Expression, Deisenroth Lab, TBXT (gene 6862); assay: CCTE_Deisenroth_DEVTOX-GLR_Pluri_BRA: CCTE's DevTox GLR-Pluri Assay Evaluation of Brachyury (BRA) Protein Expression, Deisenroth Lab (AID 2284429; active = hit-call score of the fitted dose curve at least 0.9, where 1 is the maximum)
# Outline: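 An inducible fluorescent BRA reporter in RUES2-GLR cells tracks mesoderm differentiation. Compounds (10 concentrations, 1 nM - 200 uM) are dosed twice within a 48-h differentiation. The endpoint subtracts the 0.2% DMSO control from percent BRA+ cells.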
# [9] = CCTE_Deisenroth_DEVTOX-GLR_Pluri_CellCount: Viability Assessment in CCTE's DevTox GLR-Pluri Assay Evaluation of Total Cell Counts, Deisenroth Lab (AID 2284430)
# Protocol: CCTE_Deisenroth_DEVTOX-GLR_Pluri assay is a cell-based, multiplex-readout assay that uses RUES2-GLR, a human pluripotent cell line, with measurements taken at 48 hours after chemical dosing in a 384-well microplateCCTE_Deisenroth_DEVTOX-GLR_Pluri_CellCount is 1 of 4 assay components calculated from the CCTE_Deisenroth_DEVTOX-GLR_Pluri assay and it measures cell count. Using fluorescent nuclei staining, gain-of-signal activity can be used to understand changes in cell viability with fluorescent microscopy. It is designed to make measurements of nuclei counts as a surrogate for cell number, as detected with optical fluorescence microscopy by Perkin Elmer Harmony nuclei detection algorithm. To generalize the intended target to other relatable targets, this assay component is annotated to the cell cycle intended target family, where the subfamily is cytotoxicity.Data from the assay component CCTE_Deisenroth_DEVTOX-GLR_Pluri_CellCount was analyzed as 1 assay endpoint. The endpoint the percent change in the cell count relative to the 0.2% DMSO control in the CCTE_Deisenroth_DEVTOX-GLR_Pluri assay. Furthermore, this assay endpoint can be referred to as a primary readout, because this assay has produced multiple assay endpoints where this one serves as a measure of cytotoxicity.
# as §1
structure (smiles),measurement,setting,value
FC(F)(F)COC(OCC(F)(F)F)OCC(F)(F)F,outcome,[1],inactive
same,outcome,[2],inactive
FC(F)=C(F)C(F)(F)C(F)(F)C(F)(F)C(F)(F)C(F)(F)C(F)(F)F,outcome,[1],inactive
same,outcome,[2],inactive
CCc1ccc(O)c(C(C)(C)C)c1,AC50,TTR (gene 7276),12.4 µM (active)
OCCC(F)(F)C(F)(F)C(F)(F)C(F)(F)F,outcome,[1],inactive
same,outcome,[2],inactive
O=C(Cl)C(F)(F)C(F)(F)C(F)(F)C(=O)Cl,outcome,[1],inactive
same,outcome,[2],inactive
NC(=O)N1c2ccccc2C=Cc2ccccc21,AC50,[3],100 µM (active)
same,outcome,[4],inactive
same,AC50,[5],63.4 µM (active)
same,AC50,[6],64.8 µM (active)
same,AC50,[7],23 µM (active)
same,AC50,[8],47 µM (active)
same,outcome,[9],inactive
FC(F)C(F)(F)COCC1CO1 (stereo unspecified),outcome,[1],inactive
same,outcome,[2],inactive
FC(F)(F)C(F)(F)C(F)(F)C(F)(F)C(F)(F)C(F)(F)I,outcome,[1],inactive
same,outcome,[2],inactive
CCCC(CCC)C(=O)O,outcome,[3],inactive
same,outcome,[4],inactive
same,outcome,[5],inactive
same,outcome,[6],inactive
same,outcome,[7],inactive
same,outcome,[8],inactive
same,outcome,[9],inactive
NNC(=O)c1ccncc1,outcome,[3],inactive
same,outcome,[4],inactive
same,outcome,[5],inactive
same,outcome,[6],inactive
same,outcome,[7],inactive
same,outcome,[8],inactive
same,outcome,[9],inactive
O=S(=O)(O)CCC(F)(F)C(F)(F)C(F)(F)C(F)(F)C(F)(F)C(F)(F)F,outcome,[1],inactive
same,outcome,[2],inactive
Nc1ccn([C@@H]2O[C@H](CO)[C@@H](O)[C@@H]2O)c(=O)n1,AC50,[3],0.539 µM (active)
same,AC50,[4],4.91 µM (active)
same,AC50,[5],0.259 µM (active)
same,AC50,[6],1.68 µM (active)
same,AC50,[7],0.244 µM (active)
same,AC50,[8],1.74 µM (active)
same,AC50,[9],0.234 µM (active)
OC(O)(C(F)C(O)(O)C(F)(F)F)C(F)(F)F,outcome,[1],inactive
same,AC50,[2],36.6 µM (active)
C=CCc1cc(S(=O)(=O)c2ccc(O)c(CC=C)c2)ccc1O,AC50,TTR (gene 7276),1.67 µM (active)
C[Si](C)(C)C(F)(F)C(F)(F)C(F)(F)F,outcome,[1],inactive
same,outcome,[2],inactive
O=S(=O)(O)c1ccc(N=Nc2c(O)ccc3cc(S(=O)(=O)O)ccc23)cc1,AC50,TTR (gene 7276),17.1 µM (active)
NCC(F)(F)C(F)(F)C(F)(F)C(F)(F)F,outcome,[1],inactive
same,outcome,[2],inactive
